Laboratory results reported in PubChem BioAssay (NCATS).
Inconclusive results are not listed. Activity calls are given as the source filed them. The call rests on the fitted dose curve; in most records, active means well fitted curve in the direction sought with a large enough effect; inconclusive means small, poorly fitted or top-dose-only effect, or another doubt; inactive means no such curve, though single readings can be large; an effect the other way counts as inactive or inconclusive.

Legend:
[1] = target: Aldehyde dehydrogenase, mitochondrial (Homo sapiens) (UniProt P05091); assay: qHTS for Inhibitors of the Aldehyde Dehydrogenase Family (ALDH2) Primary screen (AID 2061308); conditions: ALDH2 enzyme inhibition qHTS, 1536-well; series mostly up to 56 µM;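 further: plate controls were vehicle for no effect and reference inhibitor for full effect; nearly all actives have a fitted effect of over 55% in size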
[2] = target: Retinaldehyde dehydrogenase 3 (Homo sapiens) (UniProt P47895); assay: qHTS for Inhibitors of the Aldehyde Dehydrogenase Family (ALDH1A3) Validation screen (AID 2061312); conditions: ALDH1A3 enzyme inhibition qHTS validation, fluorescence; series mostly up to 84.7 µM; further: on the % scale 0 is the no-effect control and ±100 the full control effect; nearly all actives have a fitted effect of over 45% in size
[3] = target: Retinaldehyde dehydrogenase 3 (Homo sapiens) (UniProt P47895); assay: qHTS for Inhibitors of the Aldehyde Dehydrogenase Family (ALDH1A3) Primary screen (AID 2061315); conditions: ALDH inhibition qHTS; series mostly up to 56 µM;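 further: plate controls were DMSO vehicle for no effect and reference inhibitor for full effect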
[4] = BET inhibitor-based combinations targeting novel dependencies in MECOM-rearranged (r) AML: SET-2 cell line (AID 2202231); conditions: SET-2 AML cells viability, CellTiter-Glo luminescence, 48 h; viability: hits give low values, concentration not given here; further: nearly all actives have a fitted effect of over 35% in size; further: potency means the concentration at half of the fitted maximal effect;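 on viability: plate controls were DMSO treated cells for no effect and wells without cells for full effect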
How it was run: (§1)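 A 48 hr incubation preceded viability reading by CellTiter-Glo, with 15 min room-temperature development. Dose series had 11 points; normalization used DMSO and empty wells; AUC was computed and mean-centered per line as Z-AUC.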

[5] = BET inhibitor-based combinations targeting novel dependencies in MECOM-rearranged (r) AML: OCI-AML3 cell line (AID 2202232); conditions: CellTiter-Glo luminescence, 48 h; Potency: OCI-AML3 viability; series mostly up to 46 µM; further: nearly all actives have a fitted effect of over 35% in size; further: potency means the concentration at half of the fitted maximal effect
How it was run: as §1

[6] = BET inhibitor-based combinations targeting novel dependencies in MECOM-rearranged (r) AML: MV-4-11 cell line (AID 2202233); conditions: MV-4-11 AML viability, CellTiter-Glo luminescence, 48 h; series mostly up to 46 µM; further: nearly all actives have a fitted effect of over 45% in size; further: potency means the concentration at half of the fitted maximal effect
How it was run: (§2)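 Each compound is tested in an 11-point concentration series against 500 seeded cells/well for 48 hr. The luminescent viability signal is normalized to DMSO and blank wells, then reduced to AUC and a cell-line-centred Z-AUC.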

[7] = BET inhibitor-based combinations targeting novel dependencies in MECOM-rearranged (r) AML: AML-191 cell line (AID 2202236; further: nearly all actives have a fitted effect of over 35% in size; further: potency means the concentration at half of the fitted maximal effect); conditions: AML-191 viability, CellTiter-Glo luminescence, 48 h; series mostly up to 46 µM
How it was run: as §1

[8] = BET inhibitor-based combinations targeting novel dependencies in MECOM-rearranged (r) AML: AML-194 cell line (AID 2202237; further: nearly all actives have a fitted effect of over 40% in size; further: potency means the concentration at half of the fitted maximal effect); conditions: AML-194 (MECOM-r AML) viability, CellTiter-Glo, 48 h; series mostly up to 46 µM
How it was run: as §1

[9] = BET inhibitor-based combinations targeting novel dependencies in MECOM-rearranged (r) AML: HNT-34 cell line (AID 2202234); conditions: HNT-34 AML viability, CellTiter-Glo luminescence, 48 h; series mostly up to 46 µM; further: nearly all actives have a fitted effect of over 35% in size; further: potency means the concentration at half of the fitted maximal effect
How it was run: as §2

[10] = BET inhibitor-based combinations targeting novel dependencies in MECOM-rearranged (r) AML: UCSD-AML1 cell line (AID 2202235); conditions: UCSD-AML1 AML cells viability, CellTiter-Glo, 48 h; series mostly up to 46 µM; further: nearly all actives have a fitted effect of over 40% in size; further: potency means the concentration at half of the fitted maximal effect
How it was run: as §2

COc1cc(Nc2nc3ccccc3nc2NS(=O)(=O)c2ccc(NC(=O)c3ccc(OC)c(C)c3)cc2)cc(OC)c1
inactive: Potency [1] | Potency [2] | Potency [3]

COC(=O)N(C)c1c(N)nc(-c2nn(Cc3ccccc3F)c3ncccc23)nc1N
inactive: Potency [1] | Potency [2] | Potency [3] | viability [4] 119% | Potency [5] | Potency [6] | Potency [7] | Potency [8]

CC(C)(C)c1ccc(-c2nc3c(N4CCN(Cc5ccc6nccnc6c5)CC4)cccc3[nH]2)cc1
inactive: Potency [1] | Potency [2] | Potency [3]

CC(C)(C)OC(=O)N[C@H]1CCCCCC=C[C@@H]2C[C@@]2(C(=O)NS(=O)(=O)C2CC2)NC(=O)[C@@H]2C[C@@H](OC(=O)N3Cc4cccc(F)c4C3)CN2C1=O
inactive: Potency [1] | Potency [2] | Potency [3] | viability [4] 102% | Potency [9] | Potency [10] | Potency [7] | Potency [8]

COc1cccc(-c2cc(F)ccc2C2Cc3nc(N)nc(C)c3C(=O)N2)n1 (stereo unspecified)
active: Potency [4] 74.2 nM | Potency [5] 66.1 nM | Potency [6] 41.7 nM | Potency [9] 132 nM | Potency [10] 105 nM | Potency [7] 93.4 nM | Potency [8] 93.4 nM
inactive: Potency [1] | Potency [2] | Potency [3]

COc1cc2c(cc1O)[C@H](c1ccc(O[C@@H]3O[C@H](CO)[C@@H](O)[C@H](O)[C@H]3O)c(OC)c1)[C@@H](CO)[C@](O)(CO)C2
inactive: Potency [1] | Potency [3]

CCCCNc1nc(N)c2[nH]c(=O)n(Cc3ccc(OCCN(C)C)nc3)c2n1
inactive: Potency [1] | Potency [2] | Potency [3]

C[C@H]1CN(C[C@H](Cc2ccccc2)C(=O)NCC(=O)O)CC[C@@]1(C)c1cccc(O)c1
inactive: Potency [1] | Potency [2] | Potency [3] | viability [4] 120% | Potency [5] | Potency [6] | Potency [9] | Potency [10] | Potency [7]

CCOC(=O)C1=C(C)NC2=C(C(=O)CC(C)(C)C2)C1c1ccc(-c2ccccc2)cc1 (stereo unspecified)
active: Potency [5] 13200 nM
inactive: Potency [1] | Potency [2] | Potency [3] | Potency [10] | Potency [7] | Potency [8]

CC(C)(O)C1CCC(C)(C2CCC3(C)C4CCC5C(C)(C(=O)OC6OC(CO)C(O)C(O)C6O)C(O)CC(O)C56CC46CCC23C)O1 (stereo unspecified)
inactive: Potency [1] | Potency [3]

Cc1cc(-c2ncc(CC(=O)Nc3ccc(-c4cnccn4)cn3)cc2C)ccn1
active: Potency [4] 11800 nM | Potency [5] 8330 nM | Potency [6] 8330 nM | Potency [10] 26300 nM
inactive: Potency [1] | Potency [2] | Potency [3] | Potency [8]

NC(=O)Nc1cc(-c2cccc(F)c2)sc1C(=O)N[C@H]1CCCNC1
inactive: Potency [1] | Potency [2] | Potency [3]
active: Potency [4] 934 nM | Potency [5] 468 nM | Potency [6] 2.1 nM | Potency [10] 296 nM | Potency [7] 332 nM | Potency [8] 372 nM

C/C=C(\C)C(=O)OC[C@H]1O[C@H](O[C@H]2O[C@H](CO)[C@@H](O)[C@H](O)[C@H]2O[C@@H]2O[C@H](CO)[C@@H](O)[C@H](O)[C@H]2O)[C@H](O[C@@H]2O[C@H](CO)[C@@H](O)[C@H](O)[C@H]2O)[C@@H](O)[C@@H]1O
inactive: Potency [1] | Potency [3]

O=C(c1ccc(C(=O)N2CCC(N3CCCC3)CC2)c(Nc2ccccc2)c1)N1CCC(N2CCCC2)CC1
inactive: Potency [1] | Potency [2] | Potency [3] | viability [4] 111% | Potency [5] | Potency [9] | Potency [10] | Potency [7] | Potency [8]
active: Potency [6] 9340 nM

CC(C)=CC1C[C@](C)(O)[C@@H]2[C@H]3CCC4[C@@]5(C)CC[C@H](O[C@@H]6OC[C@H](O)[C@H](O[C@@H]7O[C@H](CO[C@@H]8O[C@H](CO)[C@@H](O)[C@H](O)[C@H]8O)[C@@H](O)[C@H](O)[C@H]7O)[C@H]6O[C@@H]6O[C@@H](C)[C@H](O)[C@@H](O)[C@H]6O)C(C)(C)[C@@H]5CC[C@@]4(C)[C@@]34CO[C@@]2(C4)O1 (stereo partly specified)
inactive: Potency [1] | Potency [3]

C/C(=C\C(=O)OCCCCCCCCC(=O)O)C[C@@H]1OC[C@H](C[C@@H]2O[C@H]2[C@@H](C)[C@H](C)O)[C@@H](O)[C@H]1O
inactive: Potency [1] | Potency [2] | Potency [3]

C[C@]1(OC(=O)/C=C/c2ccccc2)C[C@@H](O)[C@]2(O)C=CO[C@@H](O[C@@H]3O[C@H](CO)[C@@H](O)[C@H](O)[C@H]3O)[C@@H]21
inactive: Potency [1] | Potency [3]

CC(C)(C)NC(=O)[C@@H](c1cccnc1)N(C(=O)c1ccco1)c1ccc(C(C)(C)C)cc1
inactive: Potency [1] | Potency [3]

Cn1cc(-c2ccc(F)c(C(F)(F)F)c2)nc1C1CCN(c2ncnc3[nH]ncc23)CC1
active: Potency [5] 742 nM | Potency [7] 20900 nM
inactive: Potency [1] | Potency [2] | Potency [3] | viability [4] 96.6% | Potency [10] | Potency [8]
